The source of these data is PubChem BioAssay AID624256 (NMMLSC, 2012).

Among all 360,000 compounds or so, about 3,700 (1%) were called active. About 2% were inconclusive and are not listed.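 Rule for the calls: active = normalized GFP-positive differentiation at or above the plate's own cutoff, the solvent-only control mean plus 3 SD; inconclusive = no clear call, values can overlap the other calls; inactive = the rest.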 The sample as a whole holds a higher share of actives than the screen did.

A short description of this experiment: HoxA9-arrested leukemia cell differentiation promoters – flow cytometry, MLPCN library, primary screen (AID 624256).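 For GFP+ MAC1+ double positive: cells exposed to compound for four days before flow analysis.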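 For normalized GFP-positive differentiation: cells exposed to compound for four days before flow analysis; 0% = DMSO wells and 100% = fulvestrant positive control at 5 µM.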 Particulars: ER-HoxA9 myeloid progenitors, lysozyme-GFP differentiation, at 10 µM; GFP+ MAC1+ double positive: measured here: differentiation confirmed by MAC1 staining, stronger effect = higher value; normalized GFP-positive differentiation: stronger effect = higher value. (In flow cytometry, cells or beads pass a laser one at a time.)
For the molecule `C=CCC[C@@H](CCCCC)OC(=O)/C=C/[C@@H](O)[C@H](O)C[C@H](O)CC=C`, the GFP+ MAC1+ double positive is 0.4% and the molecule was classed as inactive.
In the same order, the values of `Cc1cc(Cl)ccc1-c1nc(NCCN(C)C)nc2ccsc12` are 1.3% and “inactive”.
The matching figures for `O=C(NCC(O)c1nc2ccccc2[nH]1)c1ccc(Br)cc1` (stereo not given): 0.9% and “inactive”.
In the case of `COc1ccc(N(CCC#N)S(=O)(=O)c2ccc(Cl)cc2)cc1`, the GFP+ MAC1+ double positive came to 6.2% and the normalized GFP-positive differentiation is 17% (active).
Turning to `Cc1cc(NC(=O)CSc2nc(C(C)C)nc3sc4c(c23)CCC(C)C4)no1` (stereo not given), the GFP+ MAC1+ double positive stood at 6.9% and the normalized GFP-positive differentiation is 29.7% (active).
On to `Nc1[nH]c(C(=O)c2ccccc2)c(-c2ccncc2)c1C(=O)NCc1cccc2ccccc12`, for which the GFP+ MAC1+ double positive is 1.6% and the outcome was inactive.
In the same order, the values of `O=C1CCNCCN1[C@H](CO)Cc1ccccc1` are 1.1% and “inactive”.
In the same order, the values of `COC(=O)c1ccc2nc(C3CCCCC3)c(Cc3cccc(F)c3)n2c1` are 0.7% and “inactive”.
The matching figures for `CCc1ccc([C@@H]2CC(=O)[C@@H]3CN(S(=O)(=O)c4ccc(C)cc4)[C@H](c4ccc(Cl)cc4)C[C@@H]3N2S(=O)(=O)c2ccc(C)cc2)cc1`: 1.2% and “inactive”.
In the case of `COC(=O)[C@]12CCCCC=C1N(CCC1=CCCCC1)C(=O)[C@H](CC(=O)N1CCSCC1)C2`, the GFP+ MAC1+ double positive worked out at 0.5% and the outcome was inactive.
In the same order, the values of `Cc1cc(=O)oc2ccc(OCC(=O)O)cc12` are 2.2% and “inactive”.
The matching figures for `CCC(c1nc2ccccc2[nH]1)n1c(=O)c(-c2cccs2)nc2ccccc21` (stereo not given): 2.5% and “inactive”.
Consider `O=C1OCCOC2CCCc3oc(-c4ccccc4)c1c32` (stereo not given), for which the GFP+ MAC1+ double positive turned out to be 0.1% and the molecule was called inactive.
In the same order, the values of `CCCS(=O)(=O)NC(=O)C1(C)CCCN(C(=O)c2cc(C)on2)C1` (stereo not given) are 0.6% and “inactive”.
The matching figures for `CN(Cc1cn(Cc2ccc(C(F)(F)F)cc2)nn1)C1CN(Cc2cn(Cc3ccc(C(F)(F)F)cc3)nn2)S(=O)(=O)C1` (stereo not given): 1.6% and “inactive”.
The matching figures for `CN=c1scc(-c2cc(OC)ccc2OC)n1/N=C/c1c(C)[nH]c2ccccc12`: 1.2% and “inactive”.
In the case of `CC1CCCC(NC(=O)CN2CCN(Cc3ccc(Cl)cc3)C2=O)C1C` (stereo not given), the GFP+ MAC1+ double positive is 11.3% and the normalized GFP-positive differentiation was 111% (active).
With `CCCCNC(=O)C[C@@H]1C[C@@]2(C(=O)OC)CC(C)(C)CC=C2N(Cc2ccco2)C1=O`, the GFP+ MAC1+ double positive was 2.1% and the call was inactive.
For `COc1cccc2sc3cc(NCC[C@@H]4CCCN4C)ccc3c(=O)c12`, the GFP+ MAC1+ double positive is 1.3% and the molecule was called inactive.
The matching figures for `O=c1c(F)cn(C2CCCO2)c(=O)n1Cc1ccccc1Cl` (stereo not given): 11.2% and “inactive”.
As to `C[C@H]([C@@H](O)[C@@H](O)[C@@H](C)C(C)(C)C)[C@H]1CC[C@H]2C3CC[C@H]4C[C@H](OS(=O)(=O)O)[C@@H](OS(=O)(=O)O)C[C@]4(C)[C@H]3CC[C@]12C` (stereo not given in full), the GFP+ MAC1+ double positive was determined as 3.3% and the call was inactive.
Turning to `CCCN1C2=C(C(=O)CCC2)C(c2ccc(O)c(Br)c2)C2=C1CCCC2=O`, the GFP+ MAC1+ double positive is 3.4% and the normalized GFP-positive differentiation was 78.6% (active).
`COc1cccc(CNC(=O)[C@@H]2CCCN2C(=O)[C@@H]2CCCN2C(=O)c2ccccc2)c1`: the GFP+ MAC1+ double positive came to 0.5% and the call was inactive.
The matching figures for `COC(=O)[C@]12CCCCC=C1N(CCC1=CCCCC1)C(=O)[C@H](CC(=O)NCC1CCCCC1)C2`: 1.7% and “inactive”.
As to `CCCCC(=O)Nc1nc(C)c(-c2csc(Nc3ccc(Cl)cc3)n2)s1`, the GFP+ MAC1+ double positive was 0.8% and the molecule was called inactive.
Take `CCOC(=O)N1CCN(C(=O)C2CC(c3ccc(F)cc3)=NO2)CC1` (stereo not given): the GFP+ MAC1+ double positive amounted to 1.8% and the outcome was inactive.
The matching figures for `CO[C@@H]1CN(C)C(=O)c2cc(NC(=O)Nc3cc(F)ccc3F)ccc2OC[C@H](C)N(C(=O)c2ccccn2)C[C@@H]1C`: 1.3% and “inactive”.
`COc1cc(N=Cc2c(O)c3ccccc3oc2=O)c(OC)cc1Cl`: the GFP+ MAC1+ double positive is 12% and the normalized GFP-positive differentiation was 239% (active).
As for `COc1ccc(CNC(=O)c2nnn(CC(=O)Nc3cc(C)cc(C)c3)c2N)cc1`, the GFP+ MAC1+ double positive was determined as 0.5% and the molecule was called inactive.
In the case of `COc1cc(-c2n[nH]c(=S)n2Cc2ccccc2)cc(OC)c1OC`, the GFP+ MAC1+ double positive came out at 22.5% and the normalized GFP-positive differentiation is 297% (active).
Consider `CN1OC[C@@H]2CN(C(=O)c3cccnc3)[C@H](c3ccc(N4CCCCC4)cc3)C[C@@H]21`, for which the GFP+ MAC1+ double positive was found to be 1.2% and the outcome was inactive.
In the same order, the values of `COc1ccc(NC(=O)/C(C#N)=C\c2cc(OC)c(OCc3ccc(C(=O)O)cc3)cc2Br)cc1` are 0.2% and “inactive”.
With `CCNC(=O)c1cc2c(c(-c3cccc(-c4cncnc4)c3)n1)[C@H](CCO)N(C(C)=O)C2`, the GFP+ MAC1+ double positive turned out to be 0.5% and the molecule was classed as inactive.
`O=C(Cc1nc2ccccc2[nH]c1=O)c1ccc(Cl)cc1`: the GFP+ MAC1+ double positive turned out to be 72.3% and the normalized GFP-positive differentiation was 347% (active).
Regarding `COc1ccc(CCNC(=O)/C(C#N)=C2\N=C(NC(=O)c3cccs3)c3ccccc32)cc1`, the GFP+ MAC1+ double positive worked out at 0.9% and the normalized GFP-positive differentiation is 28.9% (active).
As to `Cc1cc(Br)cn2c(Cc3ccsc3)c(-c3ccc(C#N)cc3)nc12`, the GFP+ MAC1+ double positive was 2% and the result was inactive.
The matching figures for `CCC(CC)C(C(=O)NC1CCCC1)N1CCN(c2cc(C)nc3ccccc23)CC1` (stereo not given): 1.2% and “inactive”.
In the same order, the values of `COc1ccc(CC(N)c2csc(NC(=O)NC(c3ccccc3)c3ccccc3)n2)cc1` (stereo not given) are 1.7% and “inactive”.
In the same order, the values of `Cc1ccccc1-c1csc(C(O)c2cccc(Cl)c2)n1` (stereo not given) are 0.8% and “inactive”.
Turning to `O=C1NC[C@H](CCCCN2C[C@H](Cc3ccccc3)N(Cc3ccccc3)C(=O)C2=O)N(CCc2ccc(O)cc2)C1=O`, the GFP+ MAC1+ double positive stood at 1% and the molecule was classed as inactive.
